These results are taken from PubChem BioAssay (NCI).

The structures appear in SMILES notation. Several values for one entry are separate records, joined by “and”; a condition that tells them apart may be missing. Equal values may be shown once. About 83,000 compounds went through this panel and 20% of them were active in at least one assay; those are over-represented in the sample as a whole.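 48-hour exposure, single concentration, 96-well plates; percent growth endpoint where 0 means no net growth. Active: below 10.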 Unmarked numbers belong to inactive results. Activity calls are given as the source filed them.

In the test the test system is HL-60(TB) leukemia. Put plainly: NCI-60 one-dose screen, 48 h (100 = growth as untreated, 0 = no growth, -100 = all killed). To be noted: 10 µM unless noted.
As for `Nc1cc2ccccc2c(=O)n1NC(=O)c1ccccc1`, the growth is 101%.
For `COc1ccc(C(=O)NNC(=O)CSc2nc3sc4c(c3c(=O)n2-c2ccc(Cl)cc2)CCCC4)cc1`, the growth is 64.5%.
As for `Nc1cc2ccccc2c(=O)n1NC(=O)c1ccc(Br)cc1`, the growth is 99.4%.
On to `O=C1Nc2cc(-c3ccc(NS(=O)(=O)c4ccc(F)c(Cl)c4)cc3)ccc2/C1=C/c1ccc[nH]1`, for which the growth was 46.9%.
As for `Cc1ccc(N=Nc2c(N)nn3c(-c4cc5cc(Br)ccc5oc4=O)ccnc23)cc1`, the growth was 83.2%.
`CC1[C@H]2[C@H](C[C@H]3[C@@H]4CC=C5c6sc(Nc7ccccc7F)nc6CC[C@]5(C)[C@H]4CC[C@@]32C)O[C@]12CC[C@@H](C)CO2` (some centres undefined): the growth was -41.9% (active).
Regarding `Cn1cc(-c2nc(N)nnc2-c2c[nH]c3ccccc23)c2cc(Br)cnc21`, the growth is 4.17% (active).
With `COc1cccc(O)c1/C=C1\SCc2cc3c(OC)cccc3[o+]c21`, the growth was 100%.
For `CC(C)CSc1nc(NCCc2c[nH]c3ccccc23)c(C#N)c(-c2ccccc2)n1` the value was 60.7%; for `C=C1CC[C@@H]2[C@]3(C)COC(c4cn[nH]c4-c4ccc(F)cc4)O[C@@H]3CC[C@@]2(C)[C@@H]1C/C=C1/C(=O)OCC1O` (some centres undefined), -21.7% (active).
As to `O=c1[nH]c2ccccc2cc1CSc1ccc(Nc2nccc(-c3ccc(C(F)(F)F)cc3)n2)cc1`, the growth is 69.5%.
Under `COc1ccc(/C=C/C(=O)c2ccc(N3CCN(C)CC3)cc2)c(C(F)(F)F)c1` stands -24.7% (active); under `OC(c1ccccc1)(c1ccccc1)C1CCN(c2ccc3nnc(Cl)n3n2)CC1`, -33.6% (active); under `CCCCCCCCCCCCCCCCCCCC(=O)NCCc1c[nH]c2ccc(OC(=O)NOCCOCCOCCOCCOCCOCCOCCOCCOCCOCCOCCOCCOCCOCCOCCOCCOCCOCCOCCOCCOCCOCCOC)cc12`, -38.2% (active).
Turning to `CS(=O)(=O)Nc1cccc(-n2c(COc3ccc(OC(F)(F)F)cc3)nc3ccccc32)c1`, the growth is 111% and 95.1%.
As for `COC(=O)c1cccc(Oc2ccc(NC(=O)Nc3cc(C(F)(F)F)ccc3F)cc2)c1`, the growth is 78%.
`CCCCSc1nc(Nc2ccc(C(C)=O)cc2)c(C#N)c(-c2ccc(OC)cc2)n1`: the growth is 88%.
Regarding `COc1ccc2[nH]cc(-c3cc(N)n4nc(-c5c[nH]c6ccccc56)cc4n3)c2c1`, the growth was -44.7% (active).
Turning to `CC(=O)Nc1ccc(-n2cnc3cc(-c4ccc(O)cc4)ccc32)cc1C(F)(F)F`, the growth was 4.45% (active).
On to `CCN(CC)c1ccnc(CNCCSC(c2ccccc2)(c2ccccc2)c2ccc(C)cc2)c1`, for which the growth is -52.3% (active).
For `COc1ccc(/C=C/c2nc3ccccc3nc2Nc2cccc(C)c2)cc1` the value was 92.8%; for `CN(C)c1nc(NCCNS(=O)(=O)c2ccc(C3=Nc4c(N)nc(N)nc4NC(c4ccc(Cl)cc4)C3)cc2)nc(N2CCOCC2)n1` (centres undefined), 28.1%; for `CCCN(CCC)S(=O)(=O)c1ccc(C(=O)O)cc1.CCCN(CCC)S(=O)(=O)c1ccc(C(=O)O)cc1.[Cl][Pt+2][Cl].[NH2-].[NH2-]`, -2.97% (active).
As for `COc1ccc(NC(=O)Cn2c(/C=C/c3cccc(Br)c3)nc3ccccc3c2=O)cc1`, the growth is 92.9%.
`CCC(=O)c1c2c(c3ccc4c5ccccc5ccc4n13)C(=O)c1ccccc1C2=O`: the growth is 90.1%.
Turning to `COc1ccc2c(c1)C(Sc1ccc(Br)cc1)c1c(nc(N)c(C#N)c1N)O2` (centres undefined), the growth is 78%.
Regarding `O=C(CSc1nc2ccccc2c(=O)n1-c1ccc(Cl)cc1)Nc1ccc(-c2nc3ccc([N+](=O)[O-])cc3[nH]2)cc1`, the growth is 85.7%.
On to `CN1CCN(c2ccc(C(=O)/C=C/c3ccc(C#N)cc3)cc2)CC1`, for which the growth is 65.1%.
`CO[C@H]1CSS[C@@H]1Cn1nc(-c2ccc(Oc3ccccc3)cc2)c2c(N)ncnc21`: the growth is 8.96% (active).
Consider `Cc1ccn2c(C(=O)c3ccccc3)cc(-c3cc(-c4ccc(N(C)C)cc4)c(C#N)c(N)n3)c2c1`, for which the growth was 95.1%.
Under `COC(=O)c1cc(C(=O)C(Br)Br)n2c1ccc1c3ccccc3ccc12` stands 76.2%; under `COC[C@@H](CC(C)C)N=C1N/C(=C\c2ccc3ncsc3c2)C(=O)N1C`, -1.54% (active).
For `Cc1nc(Nc2nc(C)c3ccc(OCCN4CCOCC4)cc3n2)[nH]c(=O)c1C`, the growth was 2.88% (active).
On to `CN1C(=O)/C(=C/c2ccc3ncsc3c2)NC1=NC12CC3CC(CC(O)(C3)C1)C2`, for which the growth is -16.6% (active).
On to `Cc1cc(N=C2NC(=O)S/C2=C\c2ccc(F)cc2)n[nH]1`, for which the growth was 1.74% (active).
As to `COc1ccc(C2=NN(c3ccccc3)C(c3ccc(OC)c(OCc4ccccc4)c3)C2)cc1OC` (centres undefined), the growth was 100%.
Turning to `O=c1cc(-c2ccccc2)oc2cc(OCCCCNCc3ccccc3)cc(O)c12`, the growth was -65.6% (active).
Take `Cc1ccc2c(c1)nc(-c1ccccc1)n2CC(=O)N=Nc1c(O)[nH]c2ccc(Cl)cc12`: the growth is 46.2%.
Under `COC1=C[C@@]23CCC(=O)N2CCc2cc4c(cc2[C@H]3[C@H]1OC(=O)C(C)(C)O)OCO4` stands 87%.
